Screening data deposited in PubChem by National Center for Advancing Translational Sciences (NCATS).
Hits are enriched below; roughly 6.5% of the tested compounds scored in any of these assays.
Giardia killer = Giardia lamblia killing. Giardia lamblia trophozoite viability. activity change, % at 7.66 µM, hits read low. 0.15% of 340,000 active. AID 540267; in the data active means activity change below about -80%; inconclusive means between about -30% and that limit;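 further: parasites exposed to compound for two days anaerobically before the ATP read; on the % scale 0 is the no-effect control and ±100 the full control effect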
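Each well holds 100 Giardia trophozoites and compound. After two days (48 hrs) at 37 deg C in anaerobic conditions, ATP is quantified by luminescence.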
TGFb SMAD3 inh = inhibitors of TGF-b signaling | HepG2 CAGA-GFP TGF-b/SMAD3 reporter, GFP fluorescence, 18 h; TGF-beta stimulated, 500 pg/mL final | Potency, µM (top dose mostly 46.1 µM), inactives show at the top dose activity, negative = inhibition, hits mostly inhibitors | 1.2% of 410,000 active | AID 588855; further: potency means the concentration at half of the fitted maximal effect; on the % scale 0 is the no-effect control and ±100 the full control effect; nearly all actives have a fitted effect of over 65% in size
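Inhibition of TGF-beta-driven CAGA-GFP reporter expression in HEPG2 cells is measured by cellular GFP fluorescence after 18 h stimulation with 500 pg/mL recombinant TGF-beta in 1% FBS medium at 37 degrees C.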
HT1080 IDH1KD tx = toxicity to HT-1080 IDH1 knockdown cells (counter line); Potency, µM (series often up to 46.1 µM), for the others: at the top dose activity, negative = toxicity, hits mostly cytotoxic; 2% of 360,000 active; HT-1080 IDH1 knockdown viability, ATP luminescence, 48 h; AID 686971;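 further: potency means the concentration at half of the fitted maximal effect; 0% = DMSO wells and -100% = cell-free medium wells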
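HT-1080-IDH1KD cells (IDH1 knocked down), 750/well in RPMI with 5% FBS, treated with compound 48 h at 37 degrees C. Viability by CellTiter-Glo luminescence, normalised to DMSO and no-cell wells; concentration-response curves classed.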
IL1B secr inh = blocks inflammasome-driven IL-1 beta release. 4.7% of 360,000 active. activity change, % at 57.5 µM. THP-1 LPS/ATP IL-1B secretion, AlphaLISA, 16 h; active compounds read low. AID 743279; in the data active means activity change below about -50%; inconclusive means mostly about -30% to -49%; further: on the % scale 0 is the no-effect control and ±100 the full control effect
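Secreted IL-1B measured by AlphaLISA bead assay after 16 h compound exposure of THP-1 cells; compounds (final up to 57.5 uM) added 1 h before LPS (250 ng/mL) and ATP (1.25 mM) stimulation; lower signal means less secretion.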
HepG2 viability = kills HepG2 cells in TGF-b inhibitor counter-screen; HepG2 CAGA-GFP viability, ATP luminescence, 18 h; Potency, µM (titrated, usually from 46.1 µM), for the others: at the top dose activity change, negative = cytotoxicity, actives largely listed as cytotoxic; 0.76% of 410,000 active; further: potency means the concentration at half of the fitted maximal effect
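CellTiter-Glo luminescence gave cytotoxicity after 18 hours at 37 degrees C. The cells were HepG2 CAGA-GFP in 1% FBS DMEM, stimulated with 500 pg/mL TGF-beta after compound addition. %Activity was normalised to no-cell wells (complete cell-killing) and DMSO (no toxicity), and curves were fitted and classified.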
HT1080-NT tox = kills 2HG-producing HT-1080-NT fibrosarcoma cells. HT-1080-NT fibrosarcoma viability, CellTiter-Glo ATP luminescence, 48 h. Potency, µM (doses to about 46.1 µM), for inactives: at the highest dose activity, negative = less viability, actives largely listed as cytotoxic. 1.6% of 360,000 active;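 further: NT is the 2HG producing partner of a matched IDH1 knockdown line; potency means the concentration at half of the fitted maximal effect; 0% = DMSO-treated cells and -100% = media-only wells without cells; nearly all actives have a fitted effect of over 55% in size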
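Fibrosarcoma NT cells, 750 per well in 5% FBS RPMI, were exposed to compound for 48 hours. Viability: CellTiter-Glo luminescence.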
Numbers without * were called inactive; ? = inconclusive; nt = no result shown; ! = a repeat was not active. Unless noted, the call rests on the fitted dose curve; in most records, active means well fitted curve in the direction sought with a large enough effect; inconclusive means small, poorly fitted or top-dose-only effect, or another doubt; inactive means no such curve, though single readings can be large; an effect the other way counts as inactive or inconclusive.

SMILES | Giardia killer | TGFb SMAD3 inh | HT1080 IDH1KD tx | IL1B secr inh | HepG2 viability | HT1080-NT tox
CC(=O)Nc1ccc(NC(=O)c2cc3c(=O)n(Cc4cccnc4)ccc3nc2C)cc1 | nt | -2% | nt | nt | 18µM* | nt
O=C(NC[C@@H]1CCCO1)c1cccc2c1C(=O)c1ccc(Cl)cc1S2(=O)=O | -26 | 0% | 2% | -54* | -2% | -21%
COc1ccc(C(=O)/C=C/c2ccc(C)cc2)c(OC(=O)c2ccc([N+](=O)[O-])cc2)c1 | -8 | 8% | 11% | ? | 0% | 15%
CCOC(=O)C1CCCN(C(=O)c2cc(Nc3ccc(OC)cc3OC)nc3ccccc23)C1 (stereo not drawn) | -8 | -19% | -3% | 6 | -3% | 1%
CSc1ccc(C(=O)/C=C/c2ccc(N)cc2)cc1 | ? | ? | ? | -99* | -31% | ?
CC(=O)NC(C)c1cc(Cl)c2cccnc2c1O (stereo not drawn) | 16 | 7.1µM* | nt | nt | 8.9µM* | nt
Cc1csc(N(C)C(=O)CSc2nnc(COc3cccc4ccccc34)o2)n1 | -3 | ? | ? | 29 | -8% | 6.3µM*
CCN(CC(=O)NCc1ccc(F)cc1)C(=O)/C=C/c1ccc(S(=O)(=O)N(CC)CC)cc1 | 10 | 4% | 4.6µM* | 41 | -6% | 16µM*
O=C(c1ccc(N2CCCC2)c([N+](=O)[O-])c1)N1CCN(S(=O)(=O)c2ccc(Cl)cc2)CC1 | -5 | 7% | -8% | ? | 17% | -2%
CC(=O)c1ccc(NC(=O)CSc2nnc(-c3ccncc3)o2)cc1 | -2 | 13% | -2% | -4 | 4% | -4%
O=C(c1nn2c(C(F)(F)F)cc(-c3ccccc3)nc2c1Cl)N1CCN2CCCC2C1 (stereo not drawn) | 37 | -18% | -16% | -64* | -17% | -12%
Cn1c(SCC(=O)NC(=O)CN2CCCC2=O)nnc1-c1ccc(F)cc1 | 10 | -9% | 16% | 11 | 1% | 13%
CCC(C)(C)n1nnnc1C(c1cc2cc(OC)ccc2[nH]c1=O)N1CCc2ccccc21 (stereo not drawn) | -2 | -18% | -14% | -1 | 3% | 1%
COc1ccc(OC)c(N2CC(O)(c3ccccc3)[N+]3=C2SCCC3)c1 (stereo not drawn) | 1 | 5% | -25% | -51* | -4% | -10%
O=C1C=C(Nc2cccc(O)c2)CC(c2ccco2)C1 (stereo not drawn) | 14 | -3% | 1% | 17 | 1% | 18%
COc1ccc(-c2cc(NC=O)c3ncc(-c4cc(OC)c(OC)c(OC)c4)n3c2)cc1 | nt | 4% | ? | 108 | -11% | ?
C[C@H](NC(=O)N1CCn2c1nc1ccccc12)C(=O)NCc1ccccc1 | 28 | -23% | -16% | 0 | 1% | -1%
C=CCN1C(=O)C(CC(=O)Nc2ccc(OCCC)cc2)N(CCCN2CCN(Cc3ccccc3)CC2)C1=S (stereo not drawn) | -8 | ? | 16µM* | -67* | -93% | 16µM*
CC[N+](C)(CC)CCOC(=O)C(O)(c1ccccc1)C1CCCCC1 (stereo not drawn) | 3 | 26% | 19% | -55* | -19% | ?
O=C(c1c[nH]c(C(=O)C(Cl)(Cl)Cl)c1)c1ccccc1F | 2 | -6% | 0% | 0 | -18% | -5%
COc1cc2sc3cc(NCc4ccc(C)o4)ccc3c(=O)c2cc1OC | ? | -10% | 2% | -69* | -19% | -1%
CCNC(=S)NNC(=O)c1cc(-c2ccc(OCC)cc2)nc2ccccc12 | -81* | 20% | 5µM* | -14 | 7.9µM* | 3.5µM*
COC(=O)Cc1c(C)[nH]n(-c2cc(Cl)cc(Cl)c2)c1=O | 7 | ? | ? | -65* | -48% | ?
O=C(Nc1ccccc1C(F)(F)F)N1CCN(c2ccc3nnc(-c4ccc(F)cc4)n3n2)CC1 | 8 | ? | -26% | -23 | -23% | -16%
CCOc1ccc(NC(=O)C(NC(=O)C2CCC(C)CC2)C(C)C)cc1 (stereo not drawn) | -4 | 12% | 0% | -14 | 5% | 2%
SMILES | Giardia killer | TGFb SMAD3 inh | HT1080 IDH1KD tx | IL1B secr inh | HepG2 viability | HT1080-NT tox
O=C(c1ccc(Sc2cccc(Cl)c2)c([N+](=O)[O-])c1)N1CCN(c2ccccn2)CC1 | -4 | 0% | -20% | -124* | -1% | -20%
Cc1c(NC(=O)CN2C(=O)C(=O)c3ccccc32)c(=O)n(-c2ccccc2)n1C | -16 | 1% | 11% | 30 | -11% | 4%
CCOP(=O)(OCC)c1nc(-c2ccc(Cl)cc2Cl)oc1N1CCCCC1 | 8 | ? | 23µM* | -113* | 8% | 18µM*
CCOC(=S)SCC(=O)N1CCc2cc(OC)ccc2C1C1C(=O)CCCC1=O (stereo not drawn) | -1 | ? | 23µM* | 91 | -1% | ?
COc1cccc(-c2csc(N3CCN(CC(=O)NNC(=O)c4ccc(Cl)cc4)CC3)n2)c1 | 4 | ? | 11µM* | 0 | -29% | ?
CC1CCN(c2c(NCc3ccc(C(=O)N4CCc5ccccc54)cc3)c(=O)c2=O)CC1 | 8 | ? | 4.1µM* | 110 | 2% | 5.2µM*
CCCOc1ccc(NC(=O)CC2C(=O)N(c3ccc(C)cc3)C(=O)N2Cc2cccc(OC)c2)cc1 (stereo not drawn) | nt | -10% | nt | nt | -16% | nt
Cc1ccc(S(=O)(=O)c2nc(-c3ccco3)oc2SCc2ccccc2Cl)cc1 | nt | 1% | nt | nt | -7% | nt
C#Cc1ccc(NC(=O)C2(C)CCN2C(=O)c2cc(C)n(C)n2)cc1 (stereo not drawn) | nt | 25% | 11% | -5 | 33% | 4%
CC(C)(C)c1ccc(C(=O)NCCc2csc3nc(-c4ccccc4F)nn23)cc1 | nt | 18µM* | nt | nt | -22% | nt
CCN(CC)S(=O)(=O)c1ccc(N2CCOCC2)c(NC(=O)CCC2CCCCC2)c1 | -12 | -11% | 0% | -13 | 2% | 3%
CC(=O)c1ccc(NC(=O)C[n+]2ccccc2)cc1 | -10 | -1% | 0% | 19 | 2% | 11%
O=C1CC(c2ccc(O)cc2)Oc2cc(O)ccc21 (stereo not drawn) | 20 | -10% | 0% | -12 | -18% | 0%
CC(NC(=S)Nc1ccc(OC(F)F)c(Cl)c1)C(C)(C)C (stereo not drawn) | -13 | 13µM* | ? | -96* | -36% | ?
CCC1CSC(Nc2ccc(C(=O)/C=C/c3ccc(Oc4ccccc4)cc3)cc2)=N1 (stereo not drawn) | 0 | ? | -15% | ? | -64% | 0%
CC(=O)c1ccc(NC(=O)C2CCN(S(=O)(=O)c3cccs3)CC2)cc1 | -3 | ? | -5% | 3 | -25% | 0%
CC(=O)NC(C)c1cc(Cl)c2ccccc2c1O (stereo not drawn) | -9 | ? | nt | nt | -1% | nt
COc1ccc(-c2cc3onc(-c4c(Cl)cccc4Cl)c3c(=O)n2C)cc1 | -4 | ? | -2% | 21 | -26% | -3%
CCCS(=O)(=O)N1CCN(Cc2ccc(OCc3ccccc3)c(OC)c2)CC1 | -1 | -19% | -28% | -73* | -20% | -8%
C=CCn1c(NS(=O)(=O)c2ccccc2)c(S(=O)(=O)c2ccc(C)cc2)c2nc3ccccc3nc21 | 15 | ? | 17% | -84* | 2% | 5%
